# Bioassay records: PubChem, several laboratories
# Compounds with a hit are over-represented: about 4.6% of the library has one in this group of screens.
# KKLEB tox – cytotoxicity in KKLEB CF airway cells, primary screen, cytotoxicity control for CF NF-kB inhibitor project, cell-based, uHTS, fluorescence assay plates | AID 602141, 2011 | activity change (cytotoxicity), % at 5 µM | KKLEB CF airway cells viability, ATPlite luminescence, overnight; stronger effect = lower value; cells stimulated with P. aeruginosa culture filtrate | hit rate 0.36% among 360,000;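 active = corrected activity change at or below -50% at 5 µM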
# Peg3 prom inh – Peg3 promoter-driven luciferase inhibitors, primary screen, cell-based, HeLa, luciferase luminescence; hit rate 1.7% among 360,000; inhibition, % at 20 µM; HeLa PEG-Prom luciferase reporter, overnight; AID 588405, 2011;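 active = inhibition of at least 50% at 20 µM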
# CF NFkB inh – inhibitors of PAF-induced NF-kB signaling, primary screen, cell-based, GFP fluorescence, uHTS; KKLEB NF-kB-GFP reporter, GFP fluorescence overnight; inhibition, % at 5 µM; hit rate 0.86% among 360,000; AID 588850, 2011;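 active = at least 50% inhibition at 5 µM, scaled per plate between neutral and stimulator controls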;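 also: PAF is a Pseudomonas aeruginosa culture filtrate used as stimulus; plate controls were PAF-stimulated DMSO wells for no effect and unstimulated DMSO wells for full effect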
# Mdm2-MdmX inh – inhibitors of human Mdm2-MdmX association, primary screen, cell-based, luminescence, split luciferase, SaOS-2, uHTS | Protein Mdm4 (Homo sapiens) + E3 ubiquitin-protein ligase Mdm2 (Homo sapiens), … | SaOS-2 split-luciferase Mdm2/MdmX complementation | inhibition, % at 8 µM | hit rate 3% among 330,000 | AID 485346, 2010;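 active = inhibition of at least 50% at 8 µM in the primary screen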
# ABHD5-PLIN5 inh – ABHD5-PLIN5 interaction inhibitors, primary screen, cell lysate, split luciferase complementation, luminescence | Perilipin-5 (Homo sapiens) + 1-acylglycerol-3-phosphate O-acyltransferase ABHD5 (Homo … | Split G. princeps luciferase complementation, 4 h | inhibition, % at 4 µM | hit rate 0.78% among 360,000 | AID 602281, 2012;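 active = inhibition above the mean inhibition across every tested compound plus 3 SD, cut at about 22% in these data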;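 also: 0% = DMSO only wells and the 100% control is not disclosed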
# HIF-2a block – HIF-2a reporter inhibitors, primary screen, luminescence, 786-0 RCC cells | hit rate 0.72% among 360,000 | 786-0 RCC cells HIF-2a reporter, luciferase luminescence, overnight | inhibition, % at 18.8 µM | AID 624352, 2012;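 active = inhibition of the luminescence signal of 40% or more relative to plate controls, in a single-dose primary screen at 18.75 µM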
# Mdm2 MdmX conf-1 – Mdm2-MdmX complex disruptors, retested hits, confirmation, luminescence, single concentration | AID 489028, 2010 | inhibition, % at 8 µM | hit rate 55% among 10,000 | shares compounds with Mdm2-MdmX inh | Mdm2-MdmX binding, luminescent assay; in the data active = inhibition above about 40%
# FLuc counter – full-length luciferase signal inhibition, confirmation, counter-screen for Mdm2/MdmX interaction inhibitor project, cell-based, single concentration, SaOS-2; shares compounds with Mdm2-MdmX inh; inhibition, % at 8 µM; hit rate 77% among 6,200; AID 504607, 2011; SaOS-2 full-length luciferase counterscreen, luminescence;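 active = mean inhibition at 8 µM reaching about 37%, which flags the compound as non-specific, limit read from the data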;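 also: p53-null SaOS-2 cells with luciferase driven by a doxycycline-inducible promoter; compound on cells about two nights before reading with doxycycline added after day one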
# ABHD5-PLIN5 conf – ABHD5-PLIN5 interaction inhibitors, confirmation, biochemical, luminescence | inhibition, % at 4 µM | hit rate 67% among 2,200 | shares compounds with ABHD5-PLIN5 inh; in the data active = inhibition above about 23%;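 also: 0% = DMSO vehicle wells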
# HNF4 split-luc – HNF4 dimerization inhibitors, counter-screen for ABHD5-PLIN5 interaction inhibitor project, biochemical, split-luciferase complementation, luminescence; shares compounds with ABHD5-PLIN5 inh; inhibition, % at 4 µM; hit rate 77% among 2,200;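 active = mean inhibition across replicate wells exceeding the computed hit threshold, cut at about 13% in these data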;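 also: light from luciferase halves that rejoin when HNF4 fusion proteins dimerize; 0% = DMSO only wells and the 100% control is not given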
# Mdm2 MdmX conf-2 – retested Mdm2-MdmX interaction blockers, confirmation, cell-based, luminescence, single concentration, set 2; hit rate 99% among 740; AID 504601, 2011; shares compounds with HIF-2a block; SaOS-2 split-luciferase Mdm2/MdmX complementation; inhibition, % at 8 µM;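 active = mean inhibition of the luminescence signal across two replicates at or above 26 percent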
# HIF-2a inh conf – HIF-2a reporter inhibitor retest, confirmation, luminescence, 786-0 RCC cells; hit rate 56% among 1,800; shares compounds with HIF-2a block; HIF-2a luciferase reporter luminescence, overnight; AID 651580, 2012; inhibition, % at 18.8 µM;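 active = mean inhibition across four replicates of at least 40 percent at the single tested concentration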
# HIF-1a counter – HIF-1a luciferase reporter signal reduction – MiaPaCa-2 cells, single concentration, counter-screen for HIF-2a inhibitor project, confirmation | inhibition, % at 18.8 µM | hit rate 72% among 1,800 | MiaPaCa-2 HIF-1a luciferase reporter, desferoxamine, overnight | shares compounds with HIF-2a block;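 active = mean inhibition of the reporter signal across four replicates at the single tested dose of 50% or more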
# An asterisk follows results filed as active; x = not tested or not shown.
SMILES,KKLEB tox,Peg3 prom inh,CF NFkB inh,Mdm2-MdmX inh,ABHD5-PLIN5 inh,HIF-2a block,Mdm2 MdmX conf-1,FLuc counter,HIF-2a inh conf,HIF-1a counter,others
COc1ccc2ccccc2c1/C=N/NC(=O)c1cccc(Br)c1,1.1,-13.0,7.2,-7.4,0.2,-20.4,x,x,x,x,
CC(C)[C@H](NC(=O)c1ccco1)C(=O)N(C)Cc1ccc(C(F)(F)F)cc1,2.5,1.8,-13.4,19.0,1.0,8.0,x,x,x,x,
O=S(=O)(c1ccc(Cl)cc1)c1snnc1-c1ccccc1,-3.3,93.4*,40.4,98.3*,5.4,58.0*,79.5*,55.9*,62.5*,102.7*,Mdm2 MdmX conf-2=103.2*
CC1=C/C(=N\OS(=O)(=O)c2ccccc2)C(C)=CC1=O,-13.3,106.5*,-7.2,96.3*,7.3,64.8*,83.8*,53.2*,x,x,Mdm2 MdmX conf-2=102.7*
c1ccc(C2[C@H]3CN(Cc4cccnc4)[C@H](c4ccccc4)C34CC2(c2cccnc2)C4)cc1 (stereo partly drawn),1.4,14.2,22.0,18.0,-0.3,14.6,x,x,x,x,
COc1cccc(CNC(=O)COC(=O)c2ccc(N3CCCC3=O)cc2)c1,2.2,-11.2,-30.8,x,7.5,2.2,x,x,x,x,
O=C(N/N=C/c1c(O)n(-c2ccccc2Cl)c(=O)c2ccccc12)C1COc2ccccc2O1 (stereo not drawn),4.4,24.9,3.8,16.0,-4.3,-49.4,x,x,x,x,
COc1ccc(CN2C(=O)CN(S(C)(=O)=O)CC2(C)C(=O)NC(C)C)cc1OC (stereo not drawn),x,x,x,x,4.1,2.8,x,x,x,x,
O=C(CCCn1cnc([N+](=O)[O-])n1)Nc1cccc(Cl)c1Cl,-9.9,14.6,22.4,5.6,-2.3,14.1,x,x,x,x,
CC(C)(C)c1ccc(/C=C(\c2nc3ccccc3[nH]2)S(=O)(=O)c2ccccc2)cc1,-70.3*,104.2*,94.5*,92.5*,42.7*,95.1*,99.8*,51.5*,97.1*,107.8*,Mdm2 MdmX conf-2=102.7*
CCc1ccc(NC(=O)COc2ccc(/C=C(/C#N)c3nc4ccccc4[nH]3)cc2OC)cc1,-4.2,57.2*,1.7,100.4*,5.7,-0.5,81.2*,52.7*,x,x,Mdm2 MdmX conf-2=89.0*
CC1(C)C(=O)Nc2ccccc2N1C(=O)Cn1ncc(Cl)c(Cl)c1=O,5.9,40.4,7.2,100.4*,3.2,5.1,91.2*,39.9*,x,x,Mdm2 MdmX conf-2=57.8*
CN(CCO)c1cc(Sc2nc3ccccc3s2)c2nonc2c1[N+](=O)[O-],-4.3,104.5*,17.5,96.6*,48.8*,86.5*,97.2*,1.9,88.8*,73.0*,ABHD5-PLIN5 conf=80.3*;HNF4 split-luc=114.2*
